Shiga toxin inh – Shiga toxin inhibition; Vero cells, Shiga toxin protein synthesis inhibition reporter; inhibition, % at 38.7 µM; 9.2% of 290,000 active; in the data active = inhibition mostly above about 28%, no sharp cut-off; inactive = mostly below about 43%; also: 0% is about no effect
CHX counter – counter-screen for Shiga toxin inhibitors: cycloheximide protein synthesis inhibition; cell reporter, cycloheximide protein synthesis inhibition counterscreen; max response, %; 12% of 300,000 active; AID 2314; in the data active = max response mostly above about 13%, no sharp cut-off; inactive = mostly below about 14%; also: read at 38.3 µM for the half of the compounds with a filed dose; 0% is about no effect
Tb PYK inh – blocks Trypanosoma brucei pyruvate kinase. 0.12% of 410,000 active. Potency, µM (series often up to 76.8 µM), inactives show at the highest dose activity, negative = inhibition, hits mostly inhibitors. TbPYK enzyme, Kinase-Glo Plus ATP luminescence, 45 min. Q57TT1. AID 624173; also: potency is read from the fitted curve at half-maximal effect; % is scaled to controls: 0 for no effect and ±100 for the full control effect; nearly all actives have a fitted effect of over 50% in size
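In this concentration-response screen, enzyme-free wells defined baseline while DMSO plates tracked drift. Each reaction combined TbPYK, substrate, compound and 130 uM ADP for 45 min at room temperature. Kinase-Glo Plus luminescence gave the signal.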
FBPA Giardia inh – inhibitors of Giardia lamblia fructose-1,6-bisphosphate aldolase; 0.71% of 290,000 active; Potency, µM (doses to about 59.6 µM), for inactives: top-dose activity, negative = inhibition, actives largely listed as inhibitors; purified Giardia FBPA; A8B2U2; also: potency is read from the fitted curve at half-maximal effect; % is scaled to controls: 0 for no effect and ±100 for the full control effect; nearly all actives have a fitted effect of over 55% in size
Target sequence (A8B2U2 whole entry, looked up): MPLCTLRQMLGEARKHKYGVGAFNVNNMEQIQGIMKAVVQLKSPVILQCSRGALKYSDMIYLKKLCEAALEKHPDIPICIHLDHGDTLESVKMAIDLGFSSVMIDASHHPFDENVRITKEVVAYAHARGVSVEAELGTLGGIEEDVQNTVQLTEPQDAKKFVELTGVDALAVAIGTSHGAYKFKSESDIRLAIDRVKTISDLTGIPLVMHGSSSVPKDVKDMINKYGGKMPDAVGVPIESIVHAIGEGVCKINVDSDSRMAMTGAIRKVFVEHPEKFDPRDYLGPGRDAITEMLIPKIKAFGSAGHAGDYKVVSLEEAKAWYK
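Giardia FBPA (40 nM reagent) was preincubated 10 min at RT with compound (up to 57.5 uM final), then substrate plus GAPDH/TPI/NAD/arsenate coupling system with diaphorase/resazurin was added; resorufin fluorescence (525/598 nm) was read after 20 min.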
LmPK inhibitor – inhibitors of Leishmania mexicana pyruvate kinase. purified LmPK, Kinase-Glo ATP luminescence, 1 h. Potency, µM (top dose mostly 57.5 µM), for the others: at the top dose activity change, negative = inhibition, hits mostly inhibitors. 0.37% of 290,000 active. AID 1721; also: potency is read from the fitted curve at half-maximal effect; % is scaled to controls: 0 for no effect and ±100 for the full control effect
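Purified LmPK (0.1 nM) converted ADP (0.1 mM) to ATP with PEP (0.5 mM) in imidazole buffer pH 7.2 with KCl and MgCl2, 1 h at room temperature. ATP was read by Kinase-Glo luminescence; data normalized to uninhibited and no-enzyme controls.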
RE007 growth inh – less growth of the S. pombe RE007 Vpr strain; S. pombe RE007 Vpr strain, BacTiter-Glo ATP luminescence, 24 h; Potency, µM (doses to about 92.2 µM), for the others: at the top dose activity change, negative = less growth, usual class: inhibitors; 0.21% of 360,000 active; AID 651644; active = well fitted falling curve with a large enough effect; inconclusive = small, poorly fitted or top-dose-only effect; inactive = no such curve, though single readings can be large or run the other way; also: potency is read from the fitted curve at half-maximal effect; % is scaled to controls: 0 for no effect and ±100 for the full control effect; nearly all actives have a fitted effect of over 50% in size
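Fission yeast RE007 carrying one integrated HIV-1 vpr copy, seeded at OD 0.01 in PMG+AL medium with 23 nL pinned compound. Grown 24 h at 30 degrees; viability read by BacTiter-Glo luminescence after 5 min.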
Active calls of the source: *; [ ] = dose if it differs, or a comment. This excerpt belongs to a sample that is enriched for hits. Unless noted, calls follow the shape of the dose curve; as a rule, active = well fitted curve in the direction sought with a large enough effect; inconclusive = small, poorly fitted or top-dose-only effect, or another doubt; inactive = no such curve, though single readings can be large; an effect the other way counts as inactive or inconclusive.

Results for COc1cccc(C(=O)N2CC(=O)Nc3ccc(C)cc3C2c2ccc(F)cc2)c1OC (stereo not given) ?
Tb PYK inh: 7%

Results for COc1ccc2[nH]c3nc(SC(C)C)nnc3c2c1 ?
Shiga toxin inh: 105*; CHX counter: 68*; Tb PYK inh: -13%; FBPA Giardia inh: -6%; LmPK inhibitor: -2%; RE007 growth inh: -28%

What do the screens show for `Cc1ccc(-c2nnc(-c3ccccc3)o2)cc1Br`?
Tb PYK inh: 4%; RE007 growth inh: 2%

Results for Cc1ccc2c(c1)sc(-c1ccc(N(C)C)cc1)[n+]2C ?
Shiga toxin inh: active; CHX counter: 77*; Tb PYK inh: -5%; FBPA Giardia inh: -16%; LmPK inhibitor: 4%

How did Cc1c(O)nc2sc3ccccc3n2c1=O do in these assays?
Shiga toxin inh: 6; CHX counter: -2; FBPA Giardia inh: -3%; LmPK inhibitor: -2%

What do the screens show for `COc1cccc2c1cc1c(=O)n(CC(=O)N3CCN(c4cccc(C)c4)C(C)C3)nc(C)n12` (stereo not given)?
Tb PYK inh: 3%

How did CC1Cc2ccccc2N1C(=O)COC(=O)c1c2c(nc3ccccc13)CCCCC2 (stereo not given) do in these assays?
Shiga toxin inh: -6; CHX counter: 14*; Tb PYK inh: 1%; FBPA Giardia inh: -2%; LmPK inhibitor: 1%; RE007 growth inh: 3%

Results for COCCn1c(C)cc(C(=O)CSc2ncn[nH]2)c1C ?
Shiga toxin inh: 71*; CHX counter: 36*; Tb PYK inh: -14%; FBPA Giardia inh: -13%; LmPK inhibitor: 0%; RE007 growth inh: 13%

What do the screens show for `O=S(=O)(CCOc1ccccc1)c1nc2ccccc2[nH]1`?
Shiga toxin inh: 23*; CHX counter: 18*; Tb PYK inh: 6%; FBPA Giardia inh: 25%; LmPK inhibitor: 0%; RE007 growth inh: 0%

What do the screens show for `O=C(Cc1ccccc1)N/N=C/c1ccccn1`?
Tb PYK inh: 7%; RE007 growth inh: -1%

What do the screens show for `CCc1ccc(C(=O)COC(=O)c2ccccc2OC)cc1`?
Shiga toxin inh: 133*; CHX counter: 43*; Tb PYK inh: 2%; LmPK inhibitor: inconclusive; RE007 growth inh: -25%

What do the screens show for `COc1ccc(Cc2nnc(NC(=O)c3ccccc3Cl)s2)cc1OC`?
Shiga toxin inh: -2; CHX counter: -1; Tb PYK inh: 3%; FBPA Giardia inh: -5%; LmPK inhibitor: 1%; RE007 growth inh: 12%

How did O=C(COC(=O)c1ccccc1O)NC12CC3CC(CC(C3)C1)C2 do in these assays?
Tb PYK inh: 8%; RE007 growth inh: 0%

What do the screens show for `Cc1cc(C(=O)OCC(=O)N2CCC(C)CC2)c2ccccc2n1`?
Tb PYK inh: 3%; RE007 growth inh: -6%

How did CCN(CC(=O)Nc1c(F)cccc1F)C(=O)C1(c2ccccc2)CC1 do in these assays?
Shiga toxin inh: -14; CHX counter: -3; Tb PYK inh: -5%; LmPK inhibitor: -6%; RE007 growth inh: 4%

Results for NS(=O)(=O)c1cccc(NC(=S)NC(=O)C23CC4CC(CC(C4)C2)C3)c1 ?
Shiga toxin inh: 66*; CHX counter: 23*; Tb PYK inh: -15%; FBPA Giardia inh: -1%; LmPK inhibitor: 0%; RE007 growth inh: 9%

What do the screens show for `O=[N+]([O-])c1ccc2nc(-c3ccccc3)n(OCc3ccc(Cl)cc3)c2c1`?
Shiga toxin inh: 18; CHX counter: 18*; Tb PYK inh: -4%; FBPA Giardia inh: -3%; LmPK inhibitor: 12%; RE007 growth inh: 14%

Results for CN(C)S(=O)(=O)c1ccc2nc(NC(=O)c3cccs3)sc2c1 ?
Shiga toxin inh: 70*; CHX counter: 41*; Tb PYK inh: 6%; FBPA Giardia inh: 10%; LmPK inhibitor: -15%; RE007 growth inh: -12%

Results for Cc1cc(C(=O)CN2CCC(C)CC2)c(C)n1-c1ccccc1F ?
Shiga toxin inh: -5; CHX counter: 2; Tb PYK inh: 2%; FBPA Giardia inh: -19%; LmPK inhibitor: 2%; RE007 growth inh: -5%

What do the screens show for `O=C(CCCOc1ccccc1)N1CCc2ccccc2C1`?
Shiga toxin inh: 85*; CHX counter: 39*; Tb PYK inh: 1%; FBPA Giardia inh: -24%; LmPK inhibitor: 4%; RE007 growth inh: -17%

How did O=C(/C=C/c1cccnc1)c1ccc(O)cc1 do in these assays?
Shiga toxin inh: 8; CHX counter: 13*; Tb PYK inh: -5%; FBPA Giardia inh: 0%; LmPK inhibitor: -13%; RE007 growth inh: -2%

How did Cc1nc2ccc(NC(=O)c3cc(Cl)ccn3)cc2s1 do in these assays?
Shiga toxin inh: 82*; CHX counter: 62*; Tb PYK inh: -4%; FBPA Giardia inh: 1%; LmPK inhibitor: 2%; RE007 growth inh: -16%

How did CC/C(=N\N1CCCCCC1)c1c(O)n(-c2ccc(C)cc2)c(=O)[nH]c1=O do in these assays?
Shiga toxin inh: -5; CHX counter: 18*; Tb PYK inh: -2%; FBPA Giardia inh: -1%; LmPK inhibitor: -2%; RE007 growth inh: 19%

Results for Cc1cc(-c2n[nH]c(=S)n2/N=C/c2sccc2C)n[nH]1 ?
Shiga toxin inh: -10; CHX counter: 0; Tb PYK inh: 7.1µM*; FBPA Giardia inh: 4%; LmPK inhibitor: -14%; RE007 growth inh: 2%

How did CC(C)N1CC2=C(OC(N)=C(C#N)C2c2cccnc2)/C(=C/c2cccnc2)C1 (stereo not given) do in these assays?
Shiga toxin inh: -19; CHX counter: -2; Tb PYK inh: -2%; FBPA Giardia inh: inconclusive; LmPK inhibitor: -1%; RE007 growth inh: -6%

Results for CCc1ccc(N=C2N=C(N)c3ccccc32)cc1 ?
Shiga toxin inh: 54*; CHX counter: 32*; Tb PYK inh: 2%; FBPA Giardia inh: -4%; LmPK inhibitor: -6%; RE007 growth inh: -11%

Results for CN1C=CC(=C2C(=O)c3ccccc3C2=O)C=C1 ?
Shiga toxin inh: 88; CHX counter: 38*; FBPA Giardia inh: -3%; LmPK inhibitor: 2%

How did Cc1ccc(OCCN2C(=O)c3ccccc3C2=O)cc1 do in these assays?
Shiga toxin inh: 108*; CHX counter: 31*; Tb PYK inh: 4%; FBPA Giardia inh: 3%; LmPK inhibitor: 1%; RE007 growth inh: -7%

Screening results deposited in PubChem by National Center for Advancing Translational Sciences (NCATS).
